Test results as given in PubChem BioAssay (NCI).
Several values for one entry are separate records, joined by “and”; a condition that tells them apart may be missing. Equal entries are not always repeated. The panel holds about 83,000 compounds, 20% with a hit somewhere; the sample as a whole holds those more often.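 In brief: 96-well plates, 48 h treatment, single concentration, percent growth endpoint.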 Activity calls are given as the source filed them. Rule for the calls: active = growth percent below 10; inactive = the rest.

Experiments:
Test in all cases: NCI-60 one-dose screen, 48 h (100 = growth as untreated, 0 = no growth, -100 = all killed)
SK-MEL-2 melanoma = details: 10 µM
EKVX NSCLC = details: 10 µM
SN12C renal = details: 10 µM
UO-31 renal = details: 10 µM
TK-10 renal = details: 10 µM unless noted
ACHN renal = details: 10 µM
CAKI-1 renal = details: 10 µM
A498 renal = details: 10 µM
HL-60(TB) leukemia = details: 10 µM
MOLT-4 leukemia = details: 10 µM
SR leukemia = details: 10 µM
RPMI-8226 leukemia = details: 10 µM
OVCAR-8 ovarian = details: 10 µM
OVCAR-5 ovarian = details: 10 µM
OVCAR-4 ovarian = details: 10 µM
SK-OV-3 ovarian = details: 10 µM
IGROV1 ovarian = details: 10 µM
OVCAR-3 ovarian = details: 10 µM
HS 578T breast = details: 10 µM
CCRF-CEM leukemia = details: 10 µM

Compound	growth (SK-MEL-2 melanoma)	growth (EKVX NSCLC)	growth (SN12C renal)	growth (UO-31 renal)	growth (TK-10 renal)	growth (ACHN renal)	growth (CAKI-1 renal)	growth (A498 renal)	growth (HL-60(TB) leukemia)	growth (MOLT-4 leukemia)	growth (SR leukemia)	growth (RPMI-8226 leukemia)	growth (OVCAR-8 ovarian)	growth (OVCAR-5 ovarian)	growth (OVCAR-4 ovarian)	growth (SK-OV-3 ovarian)	growth (IGROV1 ovarian)	growth (OVCAR-3 ovarian)	growth (HS 578T breast)	growth (CCRF-CEM leukemia)
ClCc1ccc2ccccc2n1	99.4% (inactive)	93.2% (inactive)	86% (inactive)	89.8% (inactive)	113% (inactive)	96.8% (inactive)	58.5% (inactive)	98.1% (inactive)	66.3% (inactive)	81.3% (inactive)	88.2% (inactive)	98.6% (inactive)	101% (inactive)	83.4% (inactive)	101% (inactive)	113% (inactive)	78.2% (inactive)	99% (inactive)	97.4% (inactive)	–
[Cl][Hg][c]1ccc2ccccc2c1	-90.7% (active)	-48.6% (active)	-67.1% (active)	-89.3% (active)	-95.3% (active)	-85.5% (active)	-94% (active)	-9.18% (active)	-20.3% (active)	-1.79% (active)	-38% (active)	-11.1% (active)	-43.9% (active)	-13.7% (active)	-89.7% (active)	2.89% (active)	-76.6% (active)	-97.8% (active)	2.36% (active)	0.0061% (active)
O=[N+]([O-])c1ccc(N(CCO)CCO)c2c1no[n+]2[O-]	-16.3% (active)	-9.06% (active)	-4.84% (active)	7.25% (active)	-13.4% (active)	-12.3% (active)	-11.9% (active)	-15.6% (active)	-33.1% (active)	-24.4% (active)	–	-53.7% (active)	2.5% (active)	18.5% (inactive)	-25.8% (active)	-35.8% (active)	–	–	-30.8% (active)	–
C=C1C(=O)O[C@@H]2C[C@@H](C)[C@@H]3C=CC(=O)[C@@]3(C)[C@@H](O)[C@H]12	-24.4% (active)	-61% (active)	9.98% (active)	-94.9% (active)	-97.9% (active)	-93.5% (active)	-91.6% (active)	-17.1% (active)	–	-48.5% (active)	-11.7% (active)	-52.3% (active)	–	5.71% (active)	-36.6% (active)	11.5% (inactive)	-90.5% (active)	-100% (active)	18.2% (inactive)	–
CC12OOC(c3ccccc31)c1c2ccc2ccccc12 (stereo unspecified)	71.7% (inactive)	-51.5% (active)	94.4% (inactive)	-95.4% (active)	-42.6% (active)	-100% (active)	-56.1% (active)	133% (inactive)	–	-58.3% (active)	-18.8% (active)	-33.8% (active)	–	66.1% (inactive)	-57.7% (active)	95.8% (inactive)	–	-92.4% (active)	91.6% (inactive)	-41.8% (active)
O=[N+]([O-])/C=C/c1ccc([N+](=O)[O-])cc1	-43.8% (active) and 79.7% (inactive)	78.2% (inactive) and 84.1% (inactive)	64.4% (inactive) and 62% (inactive)	-82.9% (active) and 62.7% (inactive)	18.8% (inactive) and 88.6% (inactive)	21.5% (inactive) and 76.4% (inactive)	38.8% (inactive)	19.7% (inactive) and 126% (inactive)	–	47% (inactive) and 47.8% (inactive)	3.64% (active) and 20.5% (inactive)	-51.5% (active) and 17.3% (inactive)	28% (inactive) and 92% (inactive)	71.7% (inactive) and 125% (inactive)	85.6% (inactive) and 86.6% (inactive)	92.6% (inactive) and 110% (inactive)	-20.2% (active) and 66.6% (inactive)	-98.4% (active) and 36.6% (inactive)	-2.35% (active) and 93.8% (inactive)	34.8% (inactive)
O=[N+]([O-])/C=C\c1ccc2c(c1)OCO2	115% (inactive)	96.9% (inactive)	94.2% (inactive)	64.5% (inactive)	87.1% (inactive)	90.4% (inactive)	86.6% (inactive)	96.5% (inactive)	–	75.9% (inactive)	34.4% (inactive)	10.2% (inactive)	89.9% (inactive)	91.5% (inactive)	76.9% (inactive)	101% (inactive)	27.6% (inactive)	85.7% (inactive)	87.4% (inactive)	92.5% (inactive)
COc1ccc(/C=C\[N+](=O)[O-])cc1OC	92% (inactive) and 92.7% (inactive)	103% (inactive) and 76.3% (inactive)	81.4% (inactive)	33.1% (inactive) and 75.1% (inactive)	85.9% (inactive) and 76.5% (inactive)	64.4% (inactive) and 79.1% (inactive)	63.1% (inactive) and 58.6% (inactive)	92.9% (inactive) and 77.8% (inactive)	–	85.7% (inactive) and 65.5% (inactive)	–	20.7% (inactive) and -31.7% (active)	73.9% (inactive) and 75.7% (inactive)	110% (inactive) and 79.4% (inactive)	73.7% (inactive) and 80.5% (inactive)	106% (inactive) and 95.9% (inactive)	-5.78% (active) and 59.2% (inactive)	–	71.2% (inactive) and 94.4% (inactive)	–
O=c1[nH]c2ccccc2n1C1CCN(CCCC(c2ccc(F)cc2)c2ccc(F)cc2)CC1	95.8% (inactive) and 63.6% (inactive)	42.1% (inactive) and 51.4% (inactive)	40.7% (inactive) and 58% (inactive)	33.1% (inactive) and 12.5% (inactive)	62.1% (inactive) and 63.3% (inactive)	44.4% (inactive)	35.5% (inactive) and 54% (inactive)	27.2% (inactive) and -9.09% (active)	-41.7% (active) and -41.6% (active)	-34% (active) and 15.3% (inactive)	-50.8% (active) and -35.4% (active)	11.2% (inactive) and 0.602% (active)	44.3% (inactive)	38.3% (inactive)	55.6% (inactive) and 70.2% (inactive)	85.8% (inactive) and 78.4% (inactive)	71.3% (inactive) and 55.5% (inactive)	–	55.2% (inactive) and -34.7% (active)	–
Oc1ccccc1-c1ccccc1	98.1% (inactive) and 98.2% (inactive)	116% (inactive)	104% (inactive) and 92.6% (inactive)	91.1% (inactive)	97.4% (inactive) and 105% (inactive)	95.2% (inactive) and 104% (inactive)	97.4% (inactive) and 121% (inactive)	85.5% (inactive) and 108% (inactive)	–	90.1% (inactive) and 93.8% (inactive)	–	98.7% (inactive) and 93.2% (inactive)	100% (inactive) and 98% (inactive)	105% (inactive) and 109% (inactive)	108% (inactive) and 104% (inactive)	92.2% (inactive) and 102% (inactive)	97.9% (inactive) and 107% (inactive)	–	104% (inactive) and 120% (inactive)	–
C#CC1(O)CCC(C(C)(C)C)CC1 (stereo unspecified)	112% (inactive)	118% (inactive)	104% (inactive)	108% (inactive)	106% (inactive)	104% (inactive)	110% (inactive)	99.5% (inactive)	140% (inactive)	114% (inactive)	–	102% (inactive)	95.5% (inactive)	105% (inactive)	116% (inactive)	119% (inactive)	–	103% (inactive)	–	96.6% (inactive)
CC(C)(C)OOC(=O)/C=C\C(=O)OOC(C)(C)C	103% (inactive)	123% (inactive)	97.3% (inactive)	103% (inactive)	101% (inactive)	108% (inactive)	127% (inactive)	109% (inactive)	–	107% (inactive)	–	112% (inactive)	97.4% (inactive)	99.3% (inactive)	104% (inactive)	108% (inactive)	–	–	113% (inactive)	–
NC(Cc1ccccc1)c1ccccc1 (stereo unspecified)	99.8% (inactive) and 101% (inactive)	103% (inactive) and 112% (inactive)	102% (inactive) and 101% (inactive)	93.6% (inactive) and 69.8% (inactive)	101% (inactive) and 103% (inactive)	105% (inactive) and 101% (inactive)	96.5% (inactive) and 102% (inactive)	99.9% (inactive)	–	116% (inactive) and 94.2% (inactive)	–	111% (inactive) and 100% (inactive)	104% (inactive) and 108% (inactive)	98.5% (inactive) and 96.1% (inactive)	103% (inactive) and 112% (inactive)	101% (inactive) and 103% (inactive)	107% (inactive) and 101% (inactive)	–	98.9% (inactive) and 119% (inactive)	–
COc1cc([C@@H]2c3cc4c(c(O)c3C[C@H]3COC(=O)[C@@H]32)OCO4)cc(OC)c1OC	-25.1% (active)	44.2% (inactive)	31.8% (inactive)	32.7% (inactive)	–	33.8% (inactive)	20.3% (inactive)	-29.1% (active)	–	-30.2% (active)	–	-53.3% (active)	16.4% (inactive)	32.8% (inactive)	49.9% (inactive)	-0.464% (active)	-32.1% (active)	–	-10.6% (active)	-5.4% (active)
